The values that follow come from PubChem BioAssay (EPA / NIEHS).

Test [1] in a line: ATG_GRE_CIS: Attagene CIS-FACTORIAL HepG2 Assay for human Glucocorticoid Response Elements (GRE) (AID 2282947). To be noted: HepG2 GRE cis-reporter, Attagene multiplex mRNA; actives raise or lower the signal. The procedure, abridged: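 Cells (HepG2) bearing transfected cis-promoter reporter transcription units were treated with chemical for 24 hours. Reporter mRNA was measured via RT-PCR with capillary electrophoresis, and activity was fitted in both directions relative to DMSO.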

Test [2] in a line: ATG_ISRE_CIS: Attagene CIS-FACTORIAL HepG2 Assay for human Interferon Regulatory Factor 1 (IRF1) binding to an Interferon-Stimulated Response Element (ISRE) (AID 2282948). To be noted: HepG2 ISRE cis-reporter (Attagene), mRNA transcription readout; actives raise or lower the signal. The procedure, abridged:
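Multiplexed mRNA reporter readout in human liver HepG2 cells: cis-element-driven reporters transfected, compound added for 24 h, transcripts amplified, fluorescently labelled and sized by capillary electrophoresis; curve fitting bidirectional against DMSO.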

Test [3] is described as follows: ATG_M_32_CIS: Attagene CIS-FACTORIAL HepG2 Assay for M32 Transcription Factor (Internal Marker) (AID 2282949).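 Also: background control marker of the multiplexed CIS panel rather than a real target.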 To be noted: HepG2 Attagene cis-factorial M32 reporter, mRNA; actives raise or lower the signal. In short, it runs like this: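 HepG2 human liver cells transiently transfected with cis-promoter-driven multiple reporter transcription units, dosed 24 h. Reporter mRNA quantified by RT-PCR, FAM-labelled primer extension, HpaI digest and capillary electrophoresis; bidirectional fit versus DMSO baseline.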

A short description of test [4]: ATG_M_06_CIS: Attagene CIS-FACTORIAL HepG2 Assay for M06 Transcription Factor (Internal Marker) (AID 2282950). The settings on record: HepG2 Attagene CIS-FACTORIAL M06 internal marker reporter; actives raise or lower the signal. In short, it runs like this:
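One of many multiplexed endpoints: HepG2 reporter mRNA after 24 h dosing, detected by RT-PCR and capillary electrophoresis fluorescence; gain or loss of signal analysed against DMSO.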

In test [5] the target is Hypoxia-inducible factor 1-alpha (Homo sapiens) (UniProt Q16665). Nature of the test: ATG_HIF1a_CIS: Attagene CIS-FACTORIAL HepG2 Assay for human Hypoxia Inducible Factor 1 (HIF1A) (AID 2282951). To be noted: HepG2 Attagene cis-factorial HIF1a reporter transcription; actives raise or lower the signal. In short, it runs like this:
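HepG2, transient cis-reporter library, 24 h dosing. RNA → RT (oligo dT) → PCR → 6-FAM primer extension → HpaI → CE. Bidirectional curve fit vs DMSO.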

Test [6] addresses Hepatocyte nuclear factor 6 (Homo sapiens) (UniProt Q9UBC0). Nature of the test: ATG_HNF6_CIS: Attagene CIS-FACTORIAL HepG2 Assay for human Hepatocyte Nuclear Factor 6 (HNF6) (AID 2282952). To be noted: HepG2 Attagene cis-factorial HNF6 reporter transcription; actives raise or lower the signal. The procedure, abridged:
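Endogenous factor activity read in transiently transfected HepG2 via promoter-regulated reporter transcripts. RNA harvested 24 h post-dosing, reverse-transcribed, PCR-amplified, FAM-labelled, HpaI-digested and resolved by capillary electrophoresis; fitted in both directions against DMSO.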

Test [7] is described as follows: ATG_MRE_CIS: Attagene CIS-FACTORIAL HepG2 Assay for human Metal Responsive Element (MRE) (AID 2282954). The settings on record: HepG2 MRE cis-reporter transcription, Attagene multiplex; actives raise or lower the signal. The procedure, abridged:
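Cells were transfected with cis-promoter reporter transcription units, then dosed for 24 h. RNA was reverse-transcribed, amplified, fluorescently labelled and resolved by capillary electrophoresis, and activity was fitted in both directions relative to DMSO.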

The nature of test [8]: ATG_PBREM_CIS: Attagene CIS-FACTORIAL HepG2 Assay for human Phenobarbital-responsive Enhancer Module (PBREM) (AID 2282955). To be noted: HepG2 PBREM cis-reporter, Attagene multiplexed transcription; actives raise or lower the signal. In short, it runs like this:
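HepG2, transient MRTU transfection, 24 h dosing; RNA → oligo(dT) RT → PCR → 6-FAM extension → HpaI → CE. Bidirectional fit vs DMSO.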

In test [9] the target is Paired box protein Pax-6 (Homo sapiens) (UniProt P26367). Nature of the test: ATG_Pax6_CIS: Attagene CIS-FACTORIAL HepG2 Assay for human Paired Box 6 (PAX6) (AID 2282956). To be noted: HepG2 CIS-FACTORIAL PAX6 reporter transcription, RNA readout; actives raise or lower the signal. The procedure, abridged:
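Fluorescent RT-PCR products separated by capillary electrophoresis report PAX6-linked promoter mRNA in HepG2 cells 24 h post-dose. Curves fitted bidirectionally, DMSO as negative control.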

Test [10] in a line: ATG_PXRE_CIS: Attagene CIS-FACTORIAL HepG2 Assay for human Pregnane X Receptor Element (PXRE) (AID 2282957). The settings on record: HepG2 Attagene CIS-FACTORIAL PXRE reporter, mRNA; actives raise or lower the signal. In short, it runs like this: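 Reporter transcripts under endogenous PXR-responsive cis-regulation quantified from total RNA of transfected HepG2 cells 24 h post-dosing, via RT-PCR with fluorescent primer extension and capillary electrophoresis. Gain or loss of signal fitted against DMSO baseline.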

The nature of test [11]: ATG_PPRE_CIS: Attagene CIS-FACTORIAL HepG2 Assay for human Peroxisome Proliferator-activated Response Element (PPRE) (AID 2282958). The settings on record: HepG2 PPRE cis-element reporter, Attagene transcription factor profiling; actives raise or lower the signal. In short, it runs like this: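 Transcript-level reporter induction in transfected HepG2 cells after 24 h chemical exposure, quantified by fluorescence from RT-PCR products separated by capillary electrophoresis.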

Test [12] in a line: ATG_RORE_CIS: Attagene CIS-FACTORIAL HepG2 Assay for human RAR-related Orphan Receptor Element (RORE) (AID 2282959). To be noted: HepG2 Attagene cis-factorial RORE reporter, mRNA; actives raise or lower the signal. The procedure, abridged: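 Multiplexed reporter assay measuring mRNA induction from a cis promoter element in transiently transfected HepG2 cells after 24 h treatment. Detection via RT-PCR and capillary electrophoresis fluorescence; DMSO serves as baseline.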

The target of test [13] is Transcription factor Sp1 (Homo sapiens) (UniProt P08047). The experiment in a line: ATG_Sp1_CIS: Attagene CIS-FACTORIAL HepG2 Assay for human Specificity Protein 1 (Sp1) (AID 2282961). To be noted: HepG2 Sp1 cis-reporter transcription, actives raise or lower the signal. The procedure, abridged: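 Measures mRNA induction of an Sp1-linked reporter in HepG2 cells 24 h post-dosing. Multiplexed reporters read by RT-PCR and capillary electrophoresis; DMSO serves as negative control and baseline.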

Test [14] is described as follows: ATG_SREBP_CIS: Attagene CIS-FACTORIAL HepG2 Assay for human Sterol Regulatory Element Binding (SREBP) (AID 2282962). The settings on record: HepG2 Attagene cis-factorial SREBP reporter, mRNA; actives raise or lower the signal. The procedure, abridged: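 Endogenous factor activity is measured in HepG2 through multiplexed reporter units under cis-element control. Following a 24 h incubation, reporter transcripts are reverse-transcribed, PCR-amplified and sized by capillary electrophoresis; activity is fitted in both directions relative to DMSO.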

For test [15], the target named is Signal transducer and activator of transcription 3 (Homo sapiens) (UniProt P40763). The experiment in a line: ATG_STAT3_CIS: Attagene CIS-FACTORIAL HepG2 Assay for human Signal Transducer and Activator of Transcription 3 (STAT3) (AID 2282963). To be noted: HepG2, Attagene cis-factorial STAT3 reporter transcription; actives raise or lower the signal. In short, it runs like this: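 HepG2, MRTU-transfected, 24 h dosing. RNA → RT → PCR → FAM label → HpaI → CE. Bidirectional fit vs DMSO.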

A short description of test [16]: ATG_TA_CIS: Attagene CIS-FACTORIAL HepG2 Assay for human TA Basal Promoter (AID 2282964). To be noted: HepG2 Attagene CIS-factorial TA basal promoter reporter; actives raise or lower the signal. In short, it runs like this:
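Transient MRTU transfection of HepG2 preceded 24 h compound exposure. Reporter mRNA levels were then read by RT-PCR with capillary electrophoresis, and this background-control endpoint was fitted bidirectionally to DMSO.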

Test [17] is described as follows: ATG_TCF_b_cat_CIS: Attagene CIS-FACTORIAL HepG2 Assay for human T-Cell-Factor with beta-catenin (TCF/b-cat) (AID 2282965). The settings on record: HepG2 TCF/beta-catenin cis-reporter transcription, actives raise or lower the signal. In short, it runs like this:
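HepG2 cells transiently transfected with multiple cis-promoter-regulated reporter transcription units, so endogenous transcription factor activity is measured. Reporter mRNA read 24 hours after dosing by RT-PCR, fluorescent labelling and capillary electrophoresis; bidirectional fitting against DMSO.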

A short description of test [18]: ATG_Sox_CIS: Attagene CIS-FACTORIAL HepG2 Assay for human SRY-box transcription factor (SOX) (AID 2282960). The settings on record: HepG2 Attagene cis-factorial SOX reporter, mRNA; actives raise or lower the signal. In short, it runs like this:
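Cells were transfected with reporter constructs under cis-regulatory promoters, then exposed to chemicals for 24 h. Reporter transcripts were quantified by fluorescence after RT-PCR and capillary electrophoresis; activity was fitted in both directions against DMSO.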

Calls of active or inactive are those of the source. The calls were made as follows: active = hit-call score of the fitted dose curve at least 0.9, where 1 is the maximum; inactive = score below 0.9.

Sequence of Hypoxia-inducible factor 1-alpha (Homo sapiens) (Q16665 whole entry, looked up): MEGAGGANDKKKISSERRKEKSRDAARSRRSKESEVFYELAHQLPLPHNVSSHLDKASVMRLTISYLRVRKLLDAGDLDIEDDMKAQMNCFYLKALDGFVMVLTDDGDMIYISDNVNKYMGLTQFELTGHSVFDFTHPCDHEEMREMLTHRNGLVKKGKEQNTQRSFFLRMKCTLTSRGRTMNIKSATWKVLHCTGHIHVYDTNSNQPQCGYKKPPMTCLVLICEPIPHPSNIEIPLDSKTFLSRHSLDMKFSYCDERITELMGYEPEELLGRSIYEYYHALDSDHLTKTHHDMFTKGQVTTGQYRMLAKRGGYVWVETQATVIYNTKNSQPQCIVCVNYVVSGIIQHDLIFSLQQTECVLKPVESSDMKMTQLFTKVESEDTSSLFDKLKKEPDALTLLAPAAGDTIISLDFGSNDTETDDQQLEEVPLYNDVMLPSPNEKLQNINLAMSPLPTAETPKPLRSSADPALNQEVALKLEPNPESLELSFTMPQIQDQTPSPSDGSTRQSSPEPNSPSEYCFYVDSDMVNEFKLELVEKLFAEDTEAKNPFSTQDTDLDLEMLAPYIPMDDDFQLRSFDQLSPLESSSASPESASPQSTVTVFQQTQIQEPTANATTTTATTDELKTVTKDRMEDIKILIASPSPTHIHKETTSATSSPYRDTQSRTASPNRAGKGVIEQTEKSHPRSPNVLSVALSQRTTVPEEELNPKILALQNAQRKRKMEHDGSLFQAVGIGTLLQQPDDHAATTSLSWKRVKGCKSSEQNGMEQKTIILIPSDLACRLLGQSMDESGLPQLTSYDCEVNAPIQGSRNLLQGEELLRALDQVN
Sequence of Paired box protein Pax-6 (Homo sapiens) (P26367 whole entry, looked up): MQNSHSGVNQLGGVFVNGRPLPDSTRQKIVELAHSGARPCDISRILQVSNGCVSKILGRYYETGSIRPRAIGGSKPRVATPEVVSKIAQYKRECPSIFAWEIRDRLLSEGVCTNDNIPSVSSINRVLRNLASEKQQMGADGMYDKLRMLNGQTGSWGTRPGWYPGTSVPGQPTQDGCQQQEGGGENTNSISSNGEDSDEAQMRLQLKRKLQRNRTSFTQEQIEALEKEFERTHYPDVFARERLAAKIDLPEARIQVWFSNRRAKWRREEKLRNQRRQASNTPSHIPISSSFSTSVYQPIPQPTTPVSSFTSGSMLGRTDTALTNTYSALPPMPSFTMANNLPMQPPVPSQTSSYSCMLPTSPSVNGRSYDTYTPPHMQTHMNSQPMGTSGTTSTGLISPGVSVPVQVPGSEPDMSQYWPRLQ
Sequence of Signal transducer and activator of transcription 3 (Homo sapiens) (P40763 whole entry, looked up): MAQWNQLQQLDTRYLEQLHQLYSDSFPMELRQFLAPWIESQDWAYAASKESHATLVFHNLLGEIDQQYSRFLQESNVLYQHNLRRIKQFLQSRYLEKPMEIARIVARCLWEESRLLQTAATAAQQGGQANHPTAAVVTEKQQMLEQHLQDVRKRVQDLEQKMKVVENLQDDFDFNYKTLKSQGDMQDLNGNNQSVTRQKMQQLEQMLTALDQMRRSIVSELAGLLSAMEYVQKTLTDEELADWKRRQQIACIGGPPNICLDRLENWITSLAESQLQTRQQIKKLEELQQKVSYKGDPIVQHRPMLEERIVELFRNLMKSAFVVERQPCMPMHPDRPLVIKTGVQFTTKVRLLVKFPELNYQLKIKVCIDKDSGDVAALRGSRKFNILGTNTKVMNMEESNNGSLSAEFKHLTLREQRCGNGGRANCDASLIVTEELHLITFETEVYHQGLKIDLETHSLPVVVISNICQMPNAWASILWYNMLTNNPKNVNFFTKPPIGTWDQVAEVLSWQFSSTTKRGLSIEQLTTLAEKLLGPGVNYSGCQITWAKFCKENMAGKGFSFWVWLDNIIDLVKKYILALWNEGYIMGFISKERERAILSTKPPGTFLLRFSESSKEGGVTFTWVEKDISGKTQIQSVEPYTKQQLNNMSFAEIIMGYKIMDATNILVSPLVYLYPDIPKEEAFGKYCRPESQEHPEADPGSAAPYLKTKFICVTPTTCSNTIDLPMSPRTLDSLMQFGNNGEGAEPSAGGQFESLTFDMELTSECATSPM
Sequence of Transcription factor Sp1 (Homo sapiens) (P08047 whole entry, looked up): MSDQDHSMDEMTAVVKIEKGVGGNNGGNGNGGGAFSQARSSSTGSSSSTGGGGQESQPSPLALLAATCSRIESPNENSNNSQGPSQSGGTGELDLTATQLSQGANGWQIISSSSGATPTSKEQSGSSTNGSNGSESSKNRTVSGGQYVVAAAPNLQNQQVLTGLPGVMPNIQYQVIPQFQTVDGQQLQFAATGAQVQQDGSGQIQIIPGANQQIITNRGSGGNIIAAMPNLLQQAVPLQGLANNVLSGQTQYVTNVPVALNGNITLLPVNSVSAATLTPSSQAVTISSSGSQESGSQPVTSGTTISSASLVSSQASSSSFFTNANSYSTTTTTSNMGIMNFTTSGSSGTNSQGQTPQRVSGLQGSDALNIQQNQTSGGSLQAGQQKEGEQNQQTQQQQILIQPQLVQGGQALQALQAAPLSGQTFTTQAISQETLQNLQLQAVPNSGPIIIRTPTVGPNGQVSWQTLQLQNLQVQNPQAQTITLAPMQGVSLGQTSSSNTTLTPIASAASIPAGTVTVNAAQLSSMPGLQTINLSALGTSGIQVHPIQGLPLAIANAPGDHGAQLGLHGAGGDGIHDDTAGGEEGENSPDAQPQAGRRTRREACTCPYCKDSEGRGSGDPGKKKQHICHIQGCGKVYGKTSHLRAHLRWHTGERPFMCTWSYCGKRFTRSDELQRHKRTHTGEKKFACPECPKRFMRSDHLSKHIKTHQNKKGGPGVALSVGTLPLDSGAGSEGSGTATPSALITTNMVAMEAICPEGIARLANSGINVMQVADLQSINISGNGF
Sequence of Hepatocyte nuclear factor 6 (Homo sapiens) (Q9UBC0 whole entry, looked up): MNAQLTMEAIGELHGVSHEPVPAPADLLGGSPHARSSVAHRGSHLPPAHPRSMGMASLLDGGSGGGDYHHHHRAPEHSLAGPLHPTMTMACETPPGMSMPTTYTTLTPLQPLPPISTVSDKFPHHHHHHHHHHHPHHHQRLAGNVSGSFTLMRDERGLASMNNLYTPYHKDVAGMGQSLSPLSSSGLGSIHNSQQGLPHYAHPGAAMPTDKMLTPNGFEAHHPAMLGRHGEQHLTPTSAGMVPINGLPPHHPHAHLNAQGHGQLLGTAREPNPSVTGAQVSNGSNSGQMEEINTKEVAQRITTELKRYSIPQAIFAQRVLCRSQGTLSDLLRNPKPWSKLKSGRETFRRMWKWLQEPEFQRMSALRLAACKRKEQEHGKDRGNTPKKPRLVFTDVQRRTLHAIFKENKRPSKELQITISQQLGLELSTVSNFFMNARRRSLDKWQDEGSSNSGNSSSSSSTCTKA

For the molecule `CC(=O)OCCC(C)C`, the molecule was called inactive in [1], in test [2], in test [3], in test [4], in test [5] and in [6]. Besides, the call in test [7], in test [8], in test [9], in test [10], in test [11] and in test [12] was inactive. Also, the outcome in test [13], in test [14], in test [15], in test [16] and in test [17] was inactive.
Consider `CC(=O)OC[C@H]1O[C@@](COC(C)=O)(O[C@H]2O[C@H](COC(C)=O)[C@@H](OC(C)=O)[C@H](OC(C)=O)[C@H]2OC(C)=O)[C@@H](OC(C)=O)[C@@H]1OC(C)=O`, for which the call in test [1], in [2], in [3], in test [4], in test [5] and in test [6] was inactive. The outcome in test [7], in test [9], in test [12], in test [18], in test [13] and in [14] was inactive. The outcome in [15], in test [16] and in test [17] was inactive. Besides, in test [10], the AC50 (as a rule, the concentration at which the activity in the assay is half-maximal) is 20.1 µM (active).
Regarding `CCOC(=O)COc1ccc2c(c1)CC(NCC(O)c1cccc(Cl)c1)CC2` (stereo unspecified), the outcome in [2], in test [3], in test [4], in [6], in test [7] and in test [9] was inactive. Further, the molecule was classed as inactive in [10], in test [11], in test [12], in test [13], in [14] and in test [15]. Moreover, the call in test [16] was inactive. The results for the AC50 in [5], in [8] and in test [17] were 33 µM (active), 49.3 µM (active) and 33 µM (active), respectively.
For `CCn1nc(Cc2ccccc2)cc1C1CCN(C[C@H]2C[C@H](N(C)[C@@H](C(=O)O)C(C)C)C[C@@H]2c2cccc(F)c2)CC1`, the molecule was called inactive in [1], in test [3], in [4], in test [6], in test [7] and in test [8]. In addition, the call in test [9], in test [10], in test [11], in test [12], in [13] and in test [15] was inactive. The call in test [16] was inactive. The AC50 was 100 µM (active) in [2], 26.6 µM (active) in [5], 26.9 µM (active) in test [14] and 100 µM (active) in [17].
